Usually AC50 stands for the concentration giving half of the maximal activity seen.

The nature of test [1]: TAMU_HCS_1.5hr_SingleDonor1434_Cytotoxicity: Cytotoxicity Assessment using High-content Screening (HCS) Fluorescent Imaging for the Texas A&M University (TAMU) 1.5-hr Human Induced Pluripotent Stem Cell (iPSC)-derived Cardiotoxicity Assay (AID 2284234; active = hit-call score of the fitted dose curve at least 0.9, where 1 is the maximum). An outline of the steps: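 Human iPSC-derived cardiomyocytes dosed at 0.2, 1, 10, 100 uM final (0.5% DMSO) for 90 min at 37 C. Hoechst 33342-stained nuclei counted by 10x high-content imaging; POD is EC10, a 10% drop in total cell count versus DMSO.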

Test [2] can be described thus: IUF_NPC2c_oligodendrocyte_migration_120hr: Leibniz Research Institute for Environmental Medicine (IUF) 120-hour Neural Progenitor Cell Migration Assay for Oligodendrocyte Migration (NPC2c) (AID 2284297).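 Also: O4-positive oligodendrocyte migration distance divided by radial glia migration distance.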 An outline of the steps:
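Exposure runs 5 days from differentiation onset at 37C, seven concentrations plus solvent control, DMSO at most 0.1%, applied to primary hNPC spheres on laminin. After fixation, O4 immunostaining gives oligodendrocyte distance from the sphere core, relative to radial glia migration.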

Test [3] is described as follows: IUF_NPC2a_radial_glia_migration_120hr: Leibniz Research Institute for Environmental Medicine (IUF) 120-hour Neural Progenitor Cell Migration Assay for Radial Glia Migration (NPC2a) (AID 2284298). An outline of the steps:
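Migration distance in um, sphere core edge to migration-area edge, derived by nuclei-density algorithm from Hoechst images after 120 h compound exposure. Primary hNPC spheres differentiated on poly-D-lysine/laminin in N2 medium, 37C; medium half-replaced day 3.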

The nature of test [4]: IUF_NPC2a_radial_glia_migration_72hr: Leibniz Research Institute for Environmental Medicine (IUF) 72-hour Neural Progenitor Cell Migration Assay for Radial Glia Migration (NPC2a) (AID 2284299). An outline of the steps:
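Human fetal cortex (GW 16-19) neural progenitor spheres, 0.3 mm, plated on poly-D-lysine/laminin in N2 differentiation medium with compound from day 0. Radial glia migration distance (um, sphere core edge to migration edge) measured manually in four directions on 72 h brightfield images; well mean used.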

A short description of test [5]: IUF_NPC2b_neuronal_migration_120hr: Leibniz Research Institute for Environmental Medicine (IUF) 120-hour Neural Progenitor Cell Migration Assay for Neuron Migration (NPC2b) (AID 2284300). The method, boiled down: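 TUBB3-positive neurons are imaged after 120 h of differentiation, and their mean distance from the sphere edge is normalised to radial glia migration. Single 0.3 mm fetal hNPC spheres on poly-D-lysine/laminin received 7 compound concentrations, ≤0.1% DMSO, refreshed at day 3.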

The nature of test [6]: IUF_NPC3_neuronal_differentiation_120hr: Leibniz Research Institute for Environmental Medicine (IUF) 120-hour Neuronal Differentiation Assay (NPC3) (AID 2284301). The method, boiled down: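 Single 0.3 mm neurospheres from human fetal cortex were plated in differentiation medium containing test compound. Medium was half-replaced on day 3. After 120 h cells were fixed, immunostained and imaged, and neuronal fraction was scored against DMSO control.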

Test [7] in a line: IUF_NPC4_neurite_length_120hr: Leibniz Research Institute for Environmental Medicine (IUF) 120-hour Neuronal Morphology Assay for Neurite Length (NPC4) (AID 2284302). The method, boiled down:
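Read-out is mean neurite length in µm of TUBB3-positive neurons, skeletonized from high-content fluorescence images after 120 h. Single 0.3 mm primary human neural progenitor spheres differentiated on poly-D-lysine/laminin under continuous compound exposure; DMSO was baseline.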

Test [8] in a line: IUF_NPC5_oligodendrocyte_differentiation_120hr: Leibniz Research Institute for Environmental Medicine (IUF) 120-hour Oligodendrocyte Differentiation Assay (NPC5) (AID 2284304; active = hit-call score of the fitted dose curve at least 0.9, where 1 is the maximum;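 also: primary human fetal neural progenitor spheres plated to migrate and differentiate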). An outline of the steps:
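Oligodendrocyte differentiation scored as O4-positive cells, found by CNN image analysis, as percent of Hoechst-stained nuclei in the migration area. Scoring followed 5 days of exposure of plated hNPC neurospheres differentiating in DMEM/F12 N2 medium at 37C, with compound refreshed at day 3.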

Test [9] can be described thus: IUF_NPC4_neurite_area_120hr: Leibniz Research Institute for Environmental Medicine (IUF) 120-hour Neuronal Morphology Assay for Neurite Area (NPC4) (AID 2284305; active = hit-call score of the fitted dose curve at least 0.9, where 1 is the maximum). An outline of the steps:
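Neurite area is read out as the mean pixel area, excluding nuclei, of skeletonized TUBB3-positive neurons imaged after 120 h. Primary human neural progenitor spheres differentiated on poly-D-lysine/laminin with compound present from day 0. Activity was referenced to DMSO controls.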

The nature of test [10]: TAMU_PeakParms_SingleDonor1434_QT: Texas A&M University (TAMU) 1.5-hr Human Induced Pluripotent Stem Cell (iPSC)-derived Cardiomyocytes Calcium (Ca+2) Flux Assay for Cardiotoxicity: QT (decay-rise ratio) (AID 2284235; active = hit-call score of the fitted dose curve at least 0.9, where 1 is the maximum). An outline of the steps:
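iPSC-derived cardiomyocytes (single donor 1434) dosed at 0.2, 1, 10, 100 uM final in 0.5% DMSO, 90 min at 37C. Ca2+ flux fluorescence decay/rise ratio; EC05 (5% increase versus DMSO) as POD, excluding beat-arrest and severe-notch data.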

Test [11] is described as follows: CCTE_Mundy_HCI_Cortical_Synap_Neur_Matur_NeuriteCount: CCTE's Synaptogenesis and Neurite Maturation Assay in rat cortical cells for Neurite Count, Mundy Lab (AID 2284222).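 Also: exposure from day 7 to day 12 in vitro with readout at day 12.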 An outline of the steps: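 In this multiplexed morphology readout, rat primary cortical neurons are fixed at DIV 12 following dosing at DIV 7 and stained for MAP2, synaptophysin and nuclei. High-content image analysis yields neurite count.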

Test [12] in a line: CCTE_Mundy_HCI_Cortical_Synap_Neur_Matur_CellBodySpotCount: CCTE's Synaptogenesis and Neurite Maturation Assay in rat cortical cells for Cell Body Spot Count, Mundy Lab (AID 2284223). The method, boiled down:
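High-content imaging counts synaptophysin puncta on neuronal cell bodies per neuron after MAP2/synaptophysin immunostaining. Rat primary cortical cells, glia arrested with AraC at DIV 5, were exposed DIV 7–12; signal decrease measured against DMSO.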

A short description of test [13]: CCTE_Mundy_HCI_Cortical_NOG_NeuronCount: CCTE's Neurite Outgrowth Assay in rat cortical cells for Neuron Count, Mundy Lab (AID 2284236; active = hit-call score of the fitted dose curve at least 0.9, where 1 is the maximum;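 also: neurons counted by imaging betaIII-tubulin and Hoechst stained cortical cells; cells exposed to compound for about 48 hours before fixation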). The method, boiled down: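 Read-out: neuron number by high-content imaging of betaIII-tubulin (Alexa Fluor-488) and Hoechst-labelled rat primary cortical cells.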
A short description of test [14]: CCTE_Mundy_HCI_Cortical_NOG_BPCount: CCTE's Neurite Outgrowth Assay in rat cortical cells for Branch Point Count, Mundy Lab (AID 2284237).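 As to AC50: branch points counted about two days after chemical exposure.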 An outline of the steps: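 Measured 50.33 h after dosing, this morphology endpoint uses rat primary cortical cultures labelled for betaIII-tubulin. Branch points are quantified by high-content imaging, with DMSO as negative control and baseline.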

Test [15] in a line: CCTE_Mundy_HCI_hNP1_Casp3_7: CCTE's Caspase-Glo 3/7 Assay in human neuroprogenitor cells for Apoptosis, Mundy Lab (AID 2284240). The method, boiled down: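 Apoptosis is scored by activated caspase-3/7 luminescence in WA09-derived neural progenitor cells, measured 26.5 h after chemical dosing. Values represent gain of signal relative to DMSO vehicle.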
The nature of test [16]: CCTE_Mundy_HCI_hNP1_CellTiter: CCTE's Cell Titer-Glo 2 Assay in human neuroprogenitor cells for Viability, Mundy Lab (AID 2284241; active = hit-call score of the fitted dose curve at least 0.9, where 1 is the maximum). The method, boiled down: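 Human neural progenitor cells (hNP1, WA09-derived) were plated on poly-L-ornithine/laminin and grown 40 to 44 hours at 37 °C, 5% CO2 before chemical addition. Twenty-four hours later, ATP was measured by CellTiter-Glo luminescence; loss of signal versus DMSO indicates reduced viability.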

Test [17] is described as follows: CCTE_Mundy_HCI_hN2_NOG_NeuriteLength: CCTE's Neurite Outgrowth Assay in human hN2 cells for Neurite Length, Mundy Lab (AID 2284220; active = hit-call score of the fitted dose curve at least 0.9, where 1 is the maximum). The method, boiled down:
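Plate hNP1-derived neurons, then add chemical 2 h later as a 1/10 dilution. Stain with anti-βIII-tubulin then Alexa Fluor-488 secondary, and image automatically to measure neurite length.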

A short description of test [18]: CCTE_Mundy_HCI_hN2_NOG_NeuronCount: CCTE's Neurite Outgrowth Assay in human hN2 cells for Neuron Count, Mundy Lab (AID 2284221; active = hit-call score of the fitted dose curve at least 0.9, where 1 is the maximum). An outline of the steps: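 Read-out is the number of betaIII-tubulin-positive neurons imaged by automated high-content analysis, with DMSO as negative control.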
A short description of test [19]: CCTE_Mundy_HCI_Cortical_Synap_Neur_Matur_NeuronCount: CCTE's Synaptogenesis and Neurite Maturation Assay in rat cortical cells for Neuron Count, Mundy Lab (AID 2284242; active = hit-call score of the fitted dose curve at least 0.9, where 1 is the maximum;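 as to AC50: neuron number from Hoechst nuclei and MAP2 staining by high-content imaging; hits reduce neuron count versus DMSO baseline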). An outline of the steps: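 Rat primary cortical cells received AraC at DIV 5 to arrest glia, then were dosed with chemicals at DIV 7 through DIV 12. Fixed cells were stained for nuclei, MAP2 and synaptophysin, and neurons were counted by high-content imaging relative to DMSO.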

A short description of test [20]: CCTE_Mundy_HCI_hNP1_Pro_ResponderAvgInten: CCTE's Proliferation Assay in human neuroprogenitor cells, Mundy Lab (AID 2284224; active = hit-call score of the fitted dose curve at least 0.9, where 1 is the maximum). An outline of the steps:
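Proliferation was scored as BrdU labelling intensity in human neural progenitors derived from WA09 embryonic cells, measured 26.25 hours after chemical dosing. Activity was fitted relative to DMSO.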

Inconclusive results are not listed. Active and inactive are the calls of the source. The calls were made as follows, unless noted: active = hit-call score of the fitted dose curve at least 0.9, where 1 is the maximum; inactive = score below 0.9.

For the compound `CC(C)(c1cc(Br)c(O)c(Br)c1)c1cc(Br)c(O)c(Br)c1`, the AC50 in test [1] was 84.8 µM (active); in [2], 3.61 µM (active); in [3] it was 3.14 µM (active); in [4], 3.76 µM (active); in test [5], 5.12 µM (active); in [6], 5.06 µM (active). In addition, the half-maximal activity concentration (AC50) in test [7] is 3.33 µM (active); in test [8] it was 0.628 µM (active); in test [9], 5.13 µM (active).

In the case of `CCCOC(=O)c1cc(O)c(O)c(O)c1`, the result in [1] was inactive. The AC50 in [10] was 22.1 µM (active).

On to `O=C1O[C@H]([C@@H](O)CO)C(O)=C1O`, for which the compound was classed as inactive in [11], in test [12], in test [13], in [14], in test [15] and in test [16]. Moreover, the result in test [2], in [3], in [4], in test [5], in [6] and in [7] was inactive. Besides, in [9], the outcome was inactive.

With `c1ccc2ccccc2c1`, the call in test [1] and in test [10] was inactive.

For `CN1C(=O)CC[C@H]1c1cccnc1`, the result in test [17], in test [18], in test [11], in test [12], in [14] and in test [15] was inactive. Besides, the compound was classed as inactive in test [16] and in test [19].

`CN(C)c1ccc(C(=C2C=CC(=[N+](C)C)C=C2)c2ccc(N(C)C)cc2)cc1`: the concentration at half-maximal activity (AC50) in test [1] was 4.8 µM (active); in test [10], 0.352 µM (active).

For `Oc1ccccc1`, the compound was classed as inactive in [17], in test [18], in test [11], in test [12], in [14] and in [15]. In test [16], the compound was classed as inactive.

On to `CC/C(=C(/CC)c1ccc(O)cc1)c1ccc(O)cc1`, for which the AC50 in test [17] is 7.97 µM (active); in test [18], 3.72 µM (active); in test [1], 50 µM (active); in test [13], 28.9 µM (active); in [14] it was 12.8 µM (active); in test [15], 26.5 µM (active). Also, the AC50 is 29.7 µM (active) in test [16] and 14 µM (active) in [19]. Also, the call in [11], in test [12], in test [20] and in test [10] was inactive.
